# Measured values taken from paper PMC4336329 (PLoS ONE, 2015).
# Among all 310,000 compounds or so, about 2,200 (0.71%) showed an effect of 50% or more. Effects have a minus sign here. The entries come from a sample that favours strong results as a whole.
# Biological target: human ether-à-go-go-related gene (hERG) potassium channel (human, UniProt Q12809)
# Assay: primary screen, population patch clamp on CHO cells stably expressing hERG; higher = less effect of the substance
# Protocol: Briefly, Chinese hamster ovary (CHO) cells stably expressing the hERG channel were dislodged from tissue culture flasks and dispensed into PPC plates. […] During the recording, background leak currents were estimated by a 100 ms step to -80 mV from an initial holding potential of -70 mV and subtracted from the subsequent current measurement. The campaign was conducted in two phases using slight differences in recording protocol. In the first phase, the initial voltage pulse used a 100 ms step to -30 mV from a holding potential of -70 mV, a 2 s conditioning step to +25 mV, and a 2 s test step to -30 mV. During the second phase of the screen, the potential during the conditioning step was raised to +45 mV. In both phases of the campaign, a secondary voltage pulse was applied using the same parameters as the second phase initial pulse. The initial and secondary pulses were applied in the absence of compound, and upon application of 1 μM and 10 μM test concentrations. Small molecule effects on hERG current density were quantified by […].
# human ether-à-go-go-related gene (hERG) potassium channel, sequence (Q12809 whole entry, looked up): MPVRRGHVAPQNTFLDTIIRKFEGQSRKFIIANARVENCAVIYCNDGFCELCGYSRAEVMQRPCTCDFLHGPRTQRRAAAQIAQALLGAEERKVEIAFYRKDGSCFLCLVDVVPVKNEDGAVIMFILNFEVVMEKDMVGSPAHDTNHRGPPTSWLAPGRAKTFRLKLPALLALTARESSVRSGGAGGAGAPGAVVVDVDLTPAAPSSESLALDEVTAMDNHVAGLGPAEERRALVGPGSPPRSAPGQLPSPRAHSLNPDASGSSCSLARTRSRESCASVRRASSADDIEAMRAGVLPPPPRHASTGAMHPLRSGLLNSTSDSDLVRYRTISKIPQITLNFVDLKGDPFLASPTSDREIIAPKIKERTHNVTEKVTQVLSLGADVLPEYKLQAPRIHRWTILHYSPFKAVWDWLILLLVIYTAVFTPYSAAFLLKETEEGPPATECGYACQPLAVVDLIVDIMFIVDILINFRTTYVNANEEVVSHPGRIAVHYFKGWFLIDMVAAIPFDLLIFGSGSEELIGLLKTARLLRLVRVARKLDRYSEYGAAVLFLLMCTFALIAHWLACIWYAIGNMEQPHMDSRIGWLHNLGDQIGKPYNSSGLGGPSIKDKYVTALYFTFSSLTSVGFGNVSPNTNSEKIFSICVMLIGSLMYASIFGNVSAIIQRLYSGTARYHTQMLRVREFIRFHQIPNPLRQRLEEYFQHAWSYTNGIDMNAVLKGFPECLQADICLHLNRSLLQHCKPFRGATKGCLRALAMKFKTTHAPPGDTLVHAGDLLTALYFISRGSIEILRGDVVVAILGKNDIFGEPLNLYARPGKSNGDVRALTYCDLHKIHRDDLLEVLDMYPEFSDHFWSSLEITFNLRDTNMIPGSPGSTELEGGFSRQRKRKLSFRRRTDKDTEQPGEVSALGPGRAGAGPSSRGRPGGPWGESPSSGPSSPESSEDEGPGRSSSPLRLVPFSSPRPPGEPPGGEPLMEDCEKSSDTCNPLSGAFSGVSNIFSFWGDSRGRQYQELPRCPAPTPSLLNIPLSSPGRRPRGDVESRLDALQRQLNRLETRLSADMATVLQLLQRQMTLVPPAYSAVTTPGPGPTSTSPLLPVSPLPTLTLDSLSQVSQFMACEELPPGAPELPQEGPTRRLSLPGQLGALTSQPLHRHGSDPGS
row,SMILES,"hERG current change (%, negative = inhibition) at 1uM"
1,CCN(CC)CCNC(C(=O)Nc1cccc(C(C)=O)c1)c1ccccc1.O=C(O)C(=O)O (stereo not shown),-51.4%
2,Cc1ccc(CN2CCN(Cc3cccc(C)n3)CC2CCO)cc1 (stereo not shown),-2.38%
3,CC(=O)N1CCN(c2ccccc2NC(=O)c2ccc(-c3cccc([N+](=O)[O-])c3)o2)CC1,-81.6%
4,Cc1ccc(CCNC(=O)C2CCN(S(=O)(=O)N3CCC4(CC3)OCCO4)CC2)cc1,9.02%
5,CCc1ccc(NC(=O)C(=O)NCCN2CCN(S(C)(=O)=O)CC2)cc1,18.2%
6,CCOC(=O)C1(CC2CCCCO2)CCN(Cc2cn[nH]c2-c2cccc(F)c2)CC1 (stereo not shown),-27.2%
7,COc1ccc2occ(C(=O)c3coc4ccc(O)c(CN(C)C)c34)c2c1.Cl,-29.5%
8,CCc1cc(=O)oc2c(C)c(OCC(=O)NCCN3CCOCC3)ccc12,12.8%
9,CCCN(CCC)c1nc(-c2ccccn2)nc2ccccc12,-72.4%
10,CN(C)C(CNC(C(=O)Nc1ccc([N+](=O)[O-])cc1Br)c1ccccc1)c1ccccc1 (stereo not shown),11.9%
11,COc1cccc(N2CCN(S(=O)(=O)c3c(C)[nH]c(C)c3C(=O)N3CCCCC3)CC2)c1,15.2%
12,OCCC1CN(Cc2cccn2-c2nccs2)CCN1Cc1ccccc1 (stereo not shown),-21.7%
13,CNC(=O)C(=O)NCCN1CCN(C(=O)c2ccc([N+](=O)[O-])cc2)CC1,9.09%
14,CCCCc1cc(=O)oc2cc(C)cc(OCC(=O)NCc3ccncc3)c12,-73.8%
15,CCOc1ccc(N2CC(C(=O)Nc3ccccc3N3CCOCC3)CC2=O)cc1 (stereo not shown),4.41%
16,Cc1ccc2c(c1)Oc1ccc(NC(=O)CCCl)cc1C(=O)N2,3.94%
17,COCC1CCN(Cc2cn[nH]c2-c2ccc(OC)c(F)c2)C1 (stereo not shown),3.17%
18,O=C1CC(=C2c3ccccc3-c3ccccc32)C(=O)N1CCN1CCN(c2cccc(Cl)c2)CC1,7.4%
19,O=C(ONC1=NCCCCC1)c1cccc([N+](=O)[O-])c1,11.8%
20,Cc1ccc2nc(CSc3nnc(-c4ccco4)n3-c3ccccc3)cc(=O)n2c1,-2.87%
21,O=C(NC1CCCN(Cc2ccc(Cl)cc2)C1)c1c(F)ccc(F)c1F (stereo not shown),-55.4%
22,CC(C)CN(C(=O)COC(=O)C12CC3CC(CC(O)(C3)C1)C2)C1CCS(=O)(=O)C1 (stereo not shown),18.7%
23,CC1(C)Cc2c(cnn2-c2ccc(F)cc2)C(NC(=O)c2cnccn2)C1 (stereo not shown),-6.77%
24,CNCCOc1nc(N2CCOCC2)nc(C)c1[N+](=O)[O-],10.1%
25,COc1ccc2c(c1OC)CN(C)CCc1cc3c(cc1C(O)C2)OCO3 (stereo not shown),-0.22%
26,COc1ccc(CCn2c(NCCCN3CCOCC3)nc3c2c(=O)[nH]c(=O)n3C)cc1,7.24%
27,C=CCNC(=O)CSc1nnc(C(CC)N(C)C)n1C1CCCCC1 (stereo not shown),8.12%
28,CCCCCN(C(=O)CCC(=O)OCc1ccccc1C)c1c(N)n(CCCC)c(=O)[nH]c1=O,7.65%

row,SMILES,"hERG current change (%, negative = inhibition) at 1uM"
1,O=C(N/N=C/c1c(O)ccc2ccccc12)c1cccc(C(F)(F)F)c1,13.9%
2,O=C1CCCC(O)=C1C1NCCc2ccccc21 (stereo not shown),9.52%
3,Cc1cc(C)cc(NC(=S)NC2CC3CCCC(C2)N3CC(C)C)c1 (stereo not shown),11.3%
4,CC1CCN(CCc2nc3cc(NC(=O)COc4ccccc4)ccc3n2C)CC1,-33.9%
5,Cc1cccc(-n2c(C)nc3cc(C(=O)N4CCC5(CC4)OCCO5)ccc32)c1,-14.2%
6,COc1ccc(-c2cc(C(F)(F)F)n3nc(C(=O)N4CCCCC4)cc3n2)cc1,4.13%
7,O=C1CCN(C(=O)Cc2ccccc2[N+](=O)[O-])CC1,14.3%
8,O=C(C1CCCN1S(=O)(=O)c1cccc2nsnc12)N1CCN(c2ccccc2)CC1 (stereo not shown),-1.72%
9,Cc1ccc(OCC(O)CNC2CCCC2)cc1C.Cl (stereo not shown),8.86%
10,COCCSc1nnc(NC(=O)C2CC(=O)N(C3CCCC3)C2)s1 (stereo not shown),16%
11,COc1ccc(CN2CCN(c3ccccc3F)CC2)c(OC)c1,-57.8%
12,CCN(CC(=O)NCc1ccc(F)cc1)C(=O)c1ccc(Cl)cc1,-2.66%
13,CCOC(=O)c1cccc(N2C(=O)C3C(C2=O)C2C=CC3C23CC3)c1 (stereo not shown),8.16%
14,COc1ccc(-c2noc(CCC(=O)NCCCN3CCC(C)CC3)n2)cc1,9.03%
15,CCOc1ccc2nc(N3CCCC(C(=O)NCCCN4CCCCC4)C3)sc2c1 (stereo not shown),-11.7%
16,COc1ccc(S(=O)(=O)Nc2ccccc2OC)cc1NC(=O)c1cc2ccccc2oc1=O,-4.91%
17,CCOc1ccc(CN2CCC(n3nccc3NC(=O)c3ccccc3OC)CC2)cc1,-89.4%
18,CN(C)S(=O)(=O)N1CCN(c2ccc(Cl)cc2)CC1,5.65%
19,Cc1ccc(C(=O)N/C(=C/c2ccc(F)cc2)C(=O)NCc2ccncc2)cc1,-78.4%
20,COc1ccccc1-n1c(-c2ccc(Cl)cc2)c[nH]c1=S,9.1%
21,O=C(CCC(=O)N1CCOc2ccc(Cl)cc21)NCCCN1CCOCC1,12.5%
22,CCC(=O)N1CCN(c2nc(-c3ccc(Cl)cc3)cs2)CC1,9.84%
23,Cc1sc2ncnc(N3CCOCC3)c2c1C,-5.93%
24,COc1ccc(CN2CCN(Cc3ccccc3F)CC2)c(OC)c1.O=C(O)C(=O)O,-36%
25,CC(C)CCCN1C(Nc2ccccc2)=NC[C@@H]1C,-0.21%
26,CCc1ccccc1OCCCN1CCCC1.O=C(O)C(=O)O,3.26%
27,O=C(NCCc1ccc(Cl)cc1)/C(=C/c1cccnc1)NC(=O)c1ccccc1,-53.8%
